The record followed here is ChEMBL document CHEMBL3988442, “University of Dundee, Small-Polar-MMV Screening Library” (2021).

For some of these results: Potency and affinity values are given separately.

Holding throughout (design): scale not given: direction of the effect not stated beside the values
For assay [1], the target named is Protein translocase subunit SecA (Escherichia coli (strain K12)) (UniProt P10408). Put plainly: Assay to Identify E. coli SecA ATPase Inhibitors. Particulars: 30 µM. It counts as functional.
Chain of Protein translocase subunit SecA (Escherichia coli (strain K12)) (P10408 whole entry): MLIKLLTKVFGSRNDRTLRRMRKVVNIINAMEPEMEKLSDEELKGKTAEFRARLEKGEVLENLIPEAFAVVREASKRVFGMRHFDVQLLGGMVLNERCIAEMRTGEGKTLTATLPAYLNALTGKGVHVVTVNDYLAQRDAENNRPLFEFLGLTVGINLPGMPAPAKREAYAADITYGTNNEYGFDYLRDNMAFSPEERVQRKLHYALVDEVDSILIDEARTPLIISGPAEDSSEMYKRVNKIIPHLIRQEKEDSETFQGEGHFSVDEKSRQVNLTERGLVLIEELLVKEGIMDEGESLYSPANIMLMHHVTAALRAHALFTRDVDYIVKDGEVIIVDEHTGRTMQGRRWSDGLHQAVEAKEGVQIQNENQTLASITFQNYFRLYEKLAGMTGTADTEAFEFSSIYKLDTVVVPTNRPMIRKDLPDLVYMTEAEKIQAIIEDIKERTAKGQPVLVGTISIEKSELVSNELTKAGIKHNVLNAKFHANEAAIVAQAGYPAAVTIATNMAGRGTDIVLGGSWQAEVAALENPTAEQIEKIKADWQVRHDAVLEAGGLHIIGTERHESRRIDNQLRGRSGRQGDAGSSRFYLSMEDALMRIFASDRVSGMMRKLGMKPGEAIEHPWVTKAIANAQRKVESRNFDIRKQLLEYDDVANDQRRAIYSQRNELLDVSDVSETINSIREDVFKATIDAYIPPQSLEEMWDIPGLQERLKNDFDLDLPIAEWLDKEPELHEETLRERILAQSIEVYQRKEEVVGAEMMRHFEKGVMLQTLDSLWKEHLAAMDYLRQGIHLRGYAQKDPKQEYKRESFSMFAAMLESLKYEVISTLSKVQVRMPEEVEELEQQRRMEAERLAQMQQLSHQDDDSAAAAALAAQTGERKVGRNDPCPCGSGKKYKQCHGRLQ
The target in assay [2] is T1, Ubiquitin-activating enzyme e1, putative (Leishmania donovani (strain BPK282A1)) (UniProt E9BSI1).
T1 sequence (whole entry): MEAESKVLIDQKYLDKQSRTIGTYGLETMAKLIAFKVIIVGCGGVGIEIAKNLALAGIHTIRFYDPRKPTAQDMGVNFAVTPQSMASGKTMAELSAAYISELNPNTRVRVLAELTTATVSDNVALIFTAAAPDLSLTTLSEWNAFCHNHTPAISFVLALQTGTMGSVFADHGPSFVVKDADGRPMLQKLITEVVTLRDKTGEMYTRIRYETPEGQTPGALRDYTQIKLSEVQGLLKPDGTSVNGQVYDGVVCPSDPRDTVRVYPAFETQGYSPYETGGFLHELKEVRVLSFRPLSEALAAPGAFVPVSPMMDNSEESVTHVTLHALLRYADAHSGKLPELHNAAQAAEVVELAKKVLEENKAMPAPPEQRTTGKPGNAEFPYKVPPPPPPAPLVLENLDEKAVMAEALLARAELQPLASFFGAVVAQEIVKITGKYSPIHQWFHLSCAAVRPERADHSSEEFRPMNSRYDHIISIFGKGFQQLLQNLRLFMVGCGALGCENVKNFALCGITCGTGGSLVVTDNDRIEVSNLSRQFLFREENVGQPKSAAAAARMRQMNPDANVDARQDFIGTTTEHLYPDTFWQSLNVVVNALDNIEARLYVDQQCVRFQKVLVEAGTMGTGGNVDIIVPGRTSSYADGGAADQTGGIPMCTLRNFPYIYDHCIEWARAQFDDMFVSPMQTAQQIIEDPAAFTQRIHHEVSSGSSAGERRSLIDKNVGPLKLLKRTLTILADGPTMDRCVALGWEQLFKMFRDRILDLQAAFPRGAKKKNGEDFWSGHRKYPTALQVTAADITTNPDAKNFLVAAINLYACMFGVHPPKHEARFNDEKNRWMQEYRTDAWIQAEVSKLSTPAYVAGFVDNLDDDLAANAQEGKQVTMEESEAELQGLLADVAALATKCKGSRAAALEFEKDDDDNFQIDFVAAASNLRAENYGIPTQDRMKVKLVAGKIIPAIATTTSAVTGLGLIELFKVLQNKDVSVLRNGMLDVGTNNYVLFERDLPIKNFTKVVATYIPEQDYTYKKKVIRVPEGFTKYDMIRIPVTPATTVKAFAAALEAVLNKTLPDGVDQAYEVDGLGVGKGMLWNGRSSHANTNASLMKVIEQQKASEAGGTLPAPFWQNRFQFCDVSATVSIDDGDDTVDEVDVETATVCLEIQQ
Put plainly: Leishmania donovani Ubiquitin Activating Enzyme (LdE1). It is filed as functional. Particulars: 30 µM.

Assay [3] has as its target AMP-activated protein kinase, AMPK (Homo sapiens) (UniProt P54646+O43741+P54619+Q9UGJ0+Q9Y478+Q13131+Q9UGI9). Put plainly: AMP-dependent Kinase enzyme assay. An in vitro enzyme assay that detects ADP turnover that is directly proportional to AMPK activity. This uses naive AMPK that is activated during the assay with MK-8722. Particulars: 30 µM. It is filed as functional.

Assay [4] has as its target Sialic acid-binding Ig-like lectin 9 (Homo sapiens) (UniProt Q9Y336). Put plainly: Hs-Siglec9 ALPHAscreen SOP 20170721. Particulars: 10 µM. Background: Alpha assays give light when donor and acceptor beads are brought close together.
The test system of assay [5] is Trypanosoma cruzi. Put plainly: Trypanosoma cruzi phosphomannomutase and mannose-1-phosphate guanylyltransferase assay. Particulars: 10 µM. It counts as functional.
Assay [6] deals with T2, Arginase-2, mitochondrial (Homo sapiens) (UniProt P78540).
T2 sequence (whole entry): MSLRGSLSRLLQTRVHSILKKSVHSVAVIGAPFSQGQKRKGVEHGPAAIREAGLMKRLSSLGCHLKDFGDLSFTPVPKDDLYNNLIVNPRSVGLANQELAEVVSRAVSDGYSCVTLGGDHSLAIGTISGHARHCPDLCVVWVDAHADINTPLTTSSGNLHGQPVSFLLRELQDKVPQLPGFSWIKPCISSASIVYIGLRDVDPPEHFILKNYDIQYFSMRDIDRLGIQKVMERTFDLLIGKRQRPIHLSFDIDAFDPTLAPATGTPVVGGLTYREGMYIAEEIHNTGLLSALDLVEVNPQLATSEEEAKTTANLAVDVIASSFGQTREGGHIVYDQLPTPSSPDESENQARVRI
Put plainly: in vitro enzyme assay to detect the production of urea directly proportional to the activity of Arginase II. Further: in the data most compounds retested in dose-response had high values. It is filed as functional. Particulars: 33.3 µM.

Assay [7] addresses T3, Proteasome subunit beta (Trypanosoma cruzi) (UniProt O96673).
T3 sequence (whole entry): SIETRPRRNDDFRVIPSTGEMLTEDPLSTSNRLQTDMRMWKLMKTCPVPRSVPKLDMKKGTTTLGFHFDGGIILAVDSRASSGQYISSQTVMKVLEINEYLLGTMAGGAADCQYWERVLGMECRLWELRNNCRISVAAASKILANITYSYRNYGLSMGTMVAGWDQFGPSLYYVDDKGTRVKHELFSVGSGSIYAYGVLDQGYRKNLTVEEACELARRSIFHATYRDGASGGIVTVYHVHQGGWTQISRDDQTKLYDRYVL
Put plainly: Trypanosoma cruzi proteasome chymotrypsin-like activity (TcProtChymo) assay. Further: in the data most compounds retested in dose-response had high values. It is filed as functional. Particulars: 9.37 µM.

For assay [8], the species on record is Homo sapiens. Put plainly: To identify inhibition of the IFN signalling (Jak-Stat) pathway via expression of an eGFP reporter gene under the control of an IFN-stimulated response element (ISRE) containing MxA promoter. Particulars: 30 µM. It counts as functional. (In general: In a reporter assay the amount or activity of a reporter protein is the signal.)
In assay [9] the target is T4, Tyrosyl-tRNA synthetase, putative (Trypanosoma cruzi (strain CL Brener)) (UniProt Q4DSP6).
T4 sequence (whole entry): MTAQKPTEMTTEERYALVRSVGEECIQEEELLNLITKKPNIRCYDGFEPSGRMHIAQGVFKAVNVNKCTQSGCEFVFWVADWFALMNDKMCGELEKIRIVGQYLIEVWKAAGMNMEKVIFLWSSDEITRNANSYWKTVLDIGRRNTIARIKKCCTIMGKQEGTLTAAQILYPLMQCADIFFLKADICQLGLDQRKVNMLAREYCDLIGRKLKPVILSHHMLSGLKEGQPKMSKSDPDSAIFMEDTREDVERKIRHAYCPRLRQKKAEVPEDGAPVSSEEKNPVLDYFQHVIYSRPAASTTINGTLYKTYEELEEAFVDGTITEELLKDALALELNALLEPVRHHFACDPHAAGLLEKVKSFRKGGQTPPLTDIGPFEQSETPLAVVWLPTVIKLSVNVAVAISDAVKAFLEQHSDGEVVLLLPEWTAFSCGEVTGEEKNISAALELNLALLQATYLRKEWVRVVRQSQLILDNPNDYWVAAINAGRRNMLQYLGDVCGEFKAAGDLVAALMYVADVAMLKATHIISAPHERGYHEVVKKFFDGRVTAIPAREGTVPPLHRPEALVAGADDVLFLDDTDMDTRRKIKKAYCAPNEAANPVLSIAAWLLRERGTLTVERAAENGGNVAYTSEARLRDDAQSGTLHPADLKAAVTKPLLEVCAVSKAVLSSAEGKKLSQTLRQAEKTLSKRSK
Put plainly: Trypanosoma cruzi tyrosyl tRNA synthetase (TcYRS) _High Tyrosine SOP. Further: in the data most compounds retested in dose-response had high values. It counts as functional. Particulars: 30 µM.

Assay [10] concerns the target T4, Tyrosyl-tRNA synthetase, putative (Trypanosoma cruzi (strain CL Brener)). Put plainly: Trypanosoma cruzi tyrosyl tRNA synthetase (TcYRS) SOP. It is filed as functional. Particulars: 30 µM.
Assay [11] deals with Chromo domain-containing protein 1 (Saccharomyces cerevisiae (strain ATCC 204508 / S288c) (Baker's yeast)) (UniProt P32657). Put plainly: ScCHD-1 Enzyme Inhibition Assay. Further: in the data most compounds retested in dose-response had high values. It is filed as functional. Particulars: 30 µM.
Chain of Chromo domain-containing protein 1 (Saccharomyces cerevisiae (strain ATCC 204508 / S288c) (Baker's yeast)) (P32657 whole entry, the tested form may be a part): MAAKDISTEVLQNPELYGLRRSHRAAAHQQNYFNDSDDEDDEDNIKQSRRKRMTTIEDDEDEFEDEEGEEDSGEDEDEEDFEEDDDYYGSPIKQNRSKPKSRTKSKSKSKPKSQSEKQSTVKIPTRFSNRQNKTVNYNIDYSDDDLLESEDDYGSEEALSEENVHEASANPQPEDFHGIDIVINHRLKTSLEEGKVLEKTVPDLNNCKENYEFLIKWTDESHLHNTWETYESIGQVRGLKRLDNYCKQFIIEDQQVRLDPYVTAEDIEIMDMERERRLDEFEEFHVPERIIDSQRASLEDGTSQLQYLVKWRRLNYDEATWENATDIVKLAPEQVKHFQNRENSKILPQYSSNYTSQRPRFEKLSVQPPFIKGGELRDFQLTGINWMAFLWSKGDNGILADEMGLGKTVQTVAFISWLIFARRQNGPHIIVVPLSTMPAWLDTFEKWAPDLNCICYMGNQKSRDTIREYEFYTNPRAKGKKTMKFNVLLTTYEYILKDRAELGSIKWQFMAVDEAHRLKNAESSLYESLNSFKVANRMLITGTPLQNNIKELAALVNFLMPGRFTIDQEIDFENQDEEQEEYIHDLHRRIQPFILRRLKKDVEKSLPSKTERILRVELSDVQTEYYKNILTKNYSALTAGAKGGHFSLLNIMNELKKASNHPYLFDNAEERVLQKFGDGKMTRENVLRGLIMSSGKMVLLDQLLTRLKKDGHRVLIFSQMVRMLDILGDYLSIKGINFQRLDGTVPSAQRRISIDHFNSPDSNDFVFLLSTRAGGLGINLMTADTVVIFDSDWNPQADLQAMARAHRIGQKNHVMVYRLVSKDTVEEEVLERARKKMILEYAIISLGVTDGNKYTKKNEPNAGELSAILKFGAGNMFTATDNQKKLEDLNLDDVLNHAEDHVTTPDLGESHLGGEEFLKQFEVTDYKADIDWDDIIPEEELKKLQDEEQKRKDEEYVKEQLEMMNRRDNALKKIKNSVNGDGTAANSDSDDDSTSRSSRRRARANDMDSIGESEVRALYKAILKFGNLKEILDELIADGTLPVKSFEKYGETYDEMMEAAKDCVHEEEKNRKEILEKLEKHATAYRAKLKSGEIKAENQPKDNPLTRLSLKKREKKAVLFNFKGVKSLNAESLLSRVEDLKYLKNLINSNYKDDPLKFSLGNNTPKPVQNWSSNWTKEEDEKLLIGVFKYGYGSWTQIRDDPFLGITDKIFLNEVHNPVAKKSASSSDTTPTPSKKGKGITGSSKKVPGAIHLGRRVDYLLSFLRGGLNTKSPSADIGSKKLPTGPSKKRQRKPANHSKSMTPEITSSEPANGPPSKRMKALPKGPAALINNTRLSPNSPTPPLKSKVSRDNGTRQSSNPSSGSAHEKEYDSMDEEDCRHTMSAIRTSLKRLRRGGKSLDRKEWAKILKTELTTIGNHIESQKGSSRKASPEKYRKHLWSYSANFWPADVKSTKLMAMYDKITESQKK

Chain of Sialic acid-binding Ig-like lectin 9 (Homo sapiens) (Q9Y336 whole entry): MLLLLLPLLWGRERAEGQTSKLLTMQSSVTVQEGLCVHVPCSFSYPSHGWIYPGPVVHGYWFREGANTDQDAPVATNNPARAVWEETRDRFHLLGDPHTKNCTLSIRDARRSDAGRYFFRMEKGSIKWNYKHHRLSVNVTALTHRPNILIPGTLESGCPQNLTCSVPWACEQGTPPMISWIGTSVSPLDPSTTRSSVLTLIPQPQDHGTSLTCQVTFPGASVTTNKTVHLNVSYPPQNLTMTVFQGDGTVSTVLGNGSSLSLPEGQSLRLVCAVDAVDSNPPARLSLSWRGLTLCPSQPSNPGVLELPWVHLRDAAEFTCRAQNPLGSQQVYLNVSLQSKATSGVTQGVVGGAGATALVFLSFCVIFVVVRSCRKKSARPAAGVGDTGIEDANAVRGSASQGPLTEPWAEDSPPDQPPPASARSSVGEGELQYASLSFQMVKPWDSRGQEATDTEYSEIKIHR

As for `CCOCC(O)CN1CCN(C(=O)c2cc(F)ccc2C)CC1` (stereo not drawn), the Percent Effect in [1] is -1.68%; in assay [2], 0%; in [3] it was -2.69%; in assay [4] it was -1.76%; in assay [5] it was 0.187%; in assay [6] it was 0%. For the same compound, the Percent Effect is -3.72% in [7]; -13.3% in assay [8]; 0.971% in assay [9]; 2.44% in assay [10]; 2.5% in assay [11].

On to `CC(C)N1CCCC(CCCc2ccccn2)(C(=O)O)C1` (stereo not drawn), for which the Percent Effect was -3.09% in assay [1]; 6.76% in assay [2]; 15.5% in assay [3]; 0.499% in [4]; -1.98% in [5]; -0.696% in [6]. In addition, the Percent Effect was 12.3% in [7]; -2.07% in assay [8]; 10.8% in assay [9]; 14.3% in [10]; 4.56% in assay [11].

As to `Cc1nonc1CC(=O)N1C[C@@H]2CC[C@H](C1)N(Cc1ccccc1)C2=O`, the Percent Effect is -5.85% in assay [1]; -2.7% in assay [2]; -1.13% in assay [3]; 6.66% in assay [4]; -4.83% in assay [5]; -2.86% in assay [6]. The Percent Effect was 6.9% in assay [7]; 0.776% in [8]; 0.529% in assay [9]; 2.44% in assay [10]; -2.68% in [11].

Regarding `COc1ccc(C2C3=C(COC3=O)Nc3[nH]nc(C)c32)cc1OC` (stereo not drawn), the Percent Effect in assay [1] is 2.08%; in [2], 6.67%; in assay [3], 9.48%; in assay [4] it was -1.62%; in assay [5], -6.68%; in assay [6] it was -10.7%. Moreover, the Percent Effect in [7] was 12.8%; in [8] it was 8.17%; in assay [9], 5.29%; in assay [10] it was 10.3%; in assay [11], -11%.

As to `CS(=O)(=O)CCC(=O)Nc1cnn(-c2ccccc2Cl)c1`, the Percent Effect in [1] was -5.57%; in assay [2], 13.5%; in [3], -8%; in [4], 12.3%; in [5], 2.88%; in [6], -0.185%. In addition, the Percent Effect in [7] is 6.28%; in [8], 6.38%; in [9], 7.92%; in assay [10], 18.3%; in assay [11], -8.04%.

As to `O=C(c1cnccn1)N1CCN2C[C@H](OCc3ccccn3)C[C@H]2C1`, the Percent Effect in [1] is -0.668%; in [2] it was 0%; in assay [3], 2.67%; in assay [4], 7.25%; in [5], -3.09%; in assay [6] it was 0.538%. Moreover, the Percent Effect in [7] was 13%; in [8], -9.74%; in assay [9], 1.04%; in assay [10] it was -2.5%; in assay [11] it was 3.56%.

As for `Cn1nccc1CNC(=O)Nc1cc(C(F)(F)F)c[nH]c1=O`, the Percent Effect is -2.37% in assay [1]; 7.89% in assay [2]; -1.77% in assay [3]; 11.9% in [4]; 2.44% in assay [5]; 8.43% in assay [6]. Moreover, the Percent Effect in [7] was 4.51%; in assay [8], 0.842%; in assay [9] it was 6.37%; in [10], 12.2%; in assay [11] it was -9.48%.

In the case of `Cc1nn(C)c2c(N3CCN(C(=O)C4CCC4)CC3)ncnc12`, the Percent Effect in assay [1] was -0.898%; in assay [2] it was 9.33%; in assay [3], 2.37%; in assay [4], -1.34%; in [5], -6.48%; in assay [6], -2.99%. In addition, the Percent Effect in [7] is 13.7%; in assay [8], 14.9%; in [9] it was -15.9%; in assay [10] it was 15.4%; in assay [11] it was -9.22%.
